# Assay outcomes as filed in PubChem BioAssay.
# Shown is part of a subset that was picked to be rich in hits.
# Tg IFNy HTS – inhibitors of Toxoplasma gondii growth with IFN-gamma; activity change, negative = inhibition, % (concentration not given with the values); Toxoplasma gondii growth in IFN-gamma-treated host cells; stronger effect = lower value; actives 3.8% (n = 69,000); in the data active means activity change below about -70%, passing the limit was not always enough;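 further: host cells are HeLa cells infected with Toxoplasma gondii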
# Active calls of the source: *; i = inactive; ! = not confirmed by another sample.
SMILES,Tg IFNy HTS
Cn1cc(C2=C(c3cn(CCCSC(=N)N)c4ccccc34)C(=O)NC2=O)c2ccccc21,-77*
COc1cc(CN(C)Cc2cccc3ncccc23)cc(F)c1O,51
COc1ccc2c(Oc3ccc(NC(=O)c4c(C)n(CC(C)(C)O)n(-c5ccccc5)c4=O)nc3)ccnc2c1,-73*
COc1cccc(CN2CCN(Cc3cnc(N(C)C)s3)CC2=O)c1,2
COCCC(=O)C1c2c(ncn2C)CCN1C(C)C (centres undefined),52
Cc1ccc2c(Cl)cc(Cl)c(O)c2n1,-81*
CN1CCCC2(CCN(C(=O)c3cn4c5c(cccc5c3=O)CC4)C2)C1=O (centres undefined),-3
COc1cccc(S(=O)(=O)Nc2ccc3c(c2)C(=O)N(C)C[C@H](OC)[C@@H](C)CN(Cc2ccccc2F)[C@H](C)CO3)c1,-6
COc1cccc(-c2ccc(NC(=O)c3ccc(Cn4cnnn4)cc3)cc2)c1,0
CCN1C(=O)CCc2cc(NC(=O)c3ccc(C)cc3)ccc21,-16
CC(C)NC(=O)Cn1c(=O)cc(-c2nc(C3CC3)no2)c2ccccc21,-31
COc1ccc(C(C)NC(=O)c2c3c(nn2C)CCCC3)cc1F (centres undefined),-77*
Brc1ccc2c(c1)C1C=CCC1C(C1CC=CCC1)N2 (centres undefined),27
CCN1Cc2ccccc2CC1C(=O)NCc1cnn2ccccc12 (centres undefined),-3
CN1CCCC2(CCN(C(=O)c3nc4ccccc4c(=O)[nH]3)C2)C1=O (centres undefined),62
Cc1cc(C)c(NC(=O)CN2C(=O)CCc3cc(S(=O)(=O)N4CCCCC4C)ccc32)c(C)c1 (centres undefined),-43
CCCc1c(C(=O)OCC)cnn1-c1ncc(C(=O)OC)c(C(F)(F)F)n1,-19
CC1(CCC#N)N=C(SCCC#N)N(c2ccccc2)C1=O (centres undefined),-74*
O=C(CCSc1nc(-c2ccc3c(c2)OCO3)cc(C(F)(F)F)n1)N1CCCCC1,-76*
CCCN1C(=O)CCc2cc(NS(=O)(=O)c3ccc(Cl)c(Cl)c3)ccc21,-52
CC(C)C(=O)c1ccc2onc(-c3coc(-c4cccs4)n3)c2c1,-48
CCN1C(=O)N(C2Cc3ccccc3C2)C(=O)C12CCN(Cc1cccn1-c1cccnc1)CC2,21
CN1C(=O)c2cc(NC(=O)NCc3ccccc3)ccc2OC[C@@H]2O[C@H](CC(=O)NCC3CCCCC3)CC[C@@H]21,-87*
CCN1CCN(C(=O)c2ccccc2N(C)S(C)(=O)=O)CC1,1
O=C1CCc2cc(S(=O)(=O)NCCc3ccccc3)cc3c2N1CCC3,-5
SMILES,Tg IFNy HTS
COc1ccc(C(=O)C2CCCN(C(=O)CCc3nc4ccccc4s3)C2)c(C)c1 (centres undefined),-14
Cc1noc(C)c1CN1CCOc2c(O)cc(-c3cccc(Cl)c3)cc2C1,-74*
COc1cccc(-c2nc3c(s2)CN(S(=O)(=O)c2cc(C)c(C)cc2C)CC3)c1,-51
CN(C)S(=O)(=O)N1CCC2(CC1)CN(C(=O)c1cccn1C)Cc1ccccc12,4
Cc1cccc(C(=O)Nc2ccc(-c3nc(Cn4cc(C)cn4)c(C)o3)cc2)c1,-87*
COCc1cc(CN2CCCN(c3ccccc3)CC2)ccc1OC,11
COCC1CCC2(CCN(C(=O)c3ccnnc3)CC2)N1CC1CC1 (centres undefined),-8
CC(C)c1cc(C2CCN(C(=O)CCN3CCCCO3)CC2)[nH]n1,-5
C[C@]12CCC(=O)C=C1CC[C@@H]1[C@@H]2CC[C@@]2(C)[C@H]1CC[C@]2(O)C(=O)CO,3
Cc1ncsc1-c1nc(N)ncc1-c1ccc(F)cc1,11
C[C@@H]1CN([C@H](C)CO)C(=O)c2cc(NS(=O)(=O)c3cccs3)ccc2O[C@@H](C)CCCCO[C@H]1CN(C)Cc1ccc(Cl)c(Cl)c1,-67
CSc1ccc(C2c3[nH]c4ccccc4c3CCN2C(=O)Cc2cccs2)cc1 (centres undefined),-69
Cc1cccc2cc(CO)c(N3CCC(CO)(Cc4ccccc4)CC3)nc12,-77*
COc1ccc(F)cc1C(=O)Nc1cnc2n1CCCC2,-5
Cc1ccc2c(c1)cc(S(=O)(=O)c1ccccc1)c(=O)n2CC(=O)NCc1ccc(F)cc1,-15
Cc1ccc(-c2nc(CNC(=O)C3CCOC3)[nH]c2-c2ccccn2)cc1 (centres undefined),-53
O=C(CCCn1cncn1)N1CCc2[nH]nc(-c3cccc4ccccc34)c2C1,-3
Cc1c(C(=O)NCCCN2C(C)CCCC2C)oc2ccc3c(c12)C(O)CC1(CCCCC1)O3 (centres undefined),-56
CCOc1ccc(NC(=O)C2CCCN(S(=O)(=O)c3ccc(OC)cc3)C2)cc1 (centres undefined),3
Cc1cnc(CNC(=O)[C@H]2CC3C(CCN3C(C)C)O2)cn1 (some centres undefined),i
CCN(CC)C(=O)c1ccc(-n2cnc(-c3ccccc3)c2)o1,230
COc1cccc(-c2nc3c(s2)CN(S(=O)(=O)c2cccc(C)c2)CC3)c1,-105*
C[C@]12CCC3c4ccc(OS(=O)(=O)O)cc4CCC3C1CCC2=O (some centres undefined),17
CC(=O)Nc1ccc(-c2cn(Cc3ccc(Cl)cc3)nn2)cc1,10
CCN1CCO[C@H]2CCN(C(=O)C3CC=CC3)C[C@H]21,21
SMILES,Tg IFNy HTS
CC(=O)c1ccc(NC(=O)N2[C@H]3CCNC[C@@H]2CC3)cc1,20
CN(C)c1nc(N)nc(COC(=O)CC(CC(N)=O)c2ccccc2)n1 (centres undefined),25
COc1cccc(CNC(=O)Cn2c(=O)cc(-c3nc(C)no3)c3ccccc32)c1,18
CCc1nc(-c2cccc(C)c2)c(-c2ccnc(NC(=O)c3ccccc3)c2)s1,-81*
CC(C)COCC1CN(C(=O)/C=C/c2cccs2)Cc2cncn2C1 (centres undefined),-58
Clc1ccc(-c2nc(NC3CCCC3)c3ccccc3n2)cc1,55
CN(Cc1ccc2nsnc2c1)Cc1cc(-c2ccncc2)no1,-1
COC(=O)c1ccccc1NC(=O)N1CCC2(CC1)CC(=O)c1ccccc1O2,37
CNC(=O)c1cc(=O)n(CC(=O)Nc2cccc(Br)c2)c2ccccc12,-11
O=C(Nc1ccccc1)N1C[C@H]2CC[C@@]3(N=C(c4ccccc4)NC3=O)[C@@H]2C1,8
COc1cccc(-c2nccc(C3CCCN3C(=O)c3ccc4ncccc4c3)n2)c1 (centres undefined),28
CC(=O)Nc1cccc(-c2ncc(C)c(N)n2)c1,5
CCCN1CC(N2Cc3ncccc3C2=O)CC1=O (centres undefined),2
CSc1ccc(C2c3[nH]c4ccccc4c3CCN2C(=O)c2ccc(Cl)cc2)cc1 (centres undefined),60
CCCCOc1cc(C(F)(F)F)nc2ccc(CSc3nc4ccccc4[nH]3)cc12,-86*
CC(=O)c1ccccc1-c1ccc(C(=O)NC(C)(C)C)o1,40
c1ccc(-c2nc(Cn3ccnc3-c3cnc(N4CCCC4)nc3)co2)cc1,-16
